# Inconclusive results are not listed. A call without a number means that no potency is given here. The source made the active and inactive calls. Unless noted, calls follow the shape of the dose curve; as a rule, active = well fitted curve in the direction sought with a large enough effect; inconclusive = small, poorly fitted or top-dose-only effect, or another doubt; inactive = no such curve, though single readings can be large; an effect the other way counts as inactive or inconclusive.
# Key:
# [1] = molecular target: Phospholipid hydroperoxide glutathione peroxidase GPX4 (Homo sapiens) (UniProt P36969); experiment: Primary qHTS Assay for Inhibitors of Recombinant Selenoprotein Glutathione Peroxidase 4 (GPX4) (AID 1845192); also: nearly all actives have a fitted effect of over 65% in size; also: potency is read from the fitted curve at half-maximal effect; as to activity change, negative = inhibition: series mostly up to about 50 µM
# In short: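 NADPH consumption, followed by fluorescence at 340/450 nm between 0 and 15 min, reports GPX4 activity via coupled glutathione reductase (100 nM). Enzyme 200 nM was pre-exposed to compound 30 min; 0.5 mM cumene hydroperoxide and 1 mM GSH served as substrates.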
# [2] = molecular target: Luciferin 4-monooxygenase (Photinus pyralis) (UniProt P08659); experiment: Primary firefly luciferase (FLuc) qHTS assay for identification of artifact compounds. (AID 1845220); also: nearly all actives have a fitted effect of over 60% in size; as to activity change, negative = inhibition: series mostly up to about 54 µM
# In short: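 FLuc 10 nM; luciferin 10 uM; ATP 10 uM; Tris-acetate pH 7.6, Mg-acetate 10 mM; 15 min RT preincubation; 5 min reaction; luminescence.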
# [3] = Primary fluorescence-based thiol-reactive (MSTI) qHTS assay for identification of artifact compounds. (AID 1845221); also: nearly all actives have a fitted effect of over 65% in size; also: potency is read from the fitted curve at half-maximal effect;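 as to activity change, negative = thiol reactive: series mostly up to about 54 µM; thiol-reactive compounds lower the probe fluorescence signal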
# In short: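 One-hour, room-temperature, dark incubation of compound with 4 uM MSTI in PBS (pH 7.4, 2% DMSO) precedes a fluorescence read at 525 nm excitation, 598 nm emission; Hill-equation fitting yields concentration-response values.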
# [4] = test system: Nanoluciferase (engineered Oplophorus gracilirostris luciferase); experiment: Primary Nanoluciferase (NLuc) qHTS assay for identification of artifact compounds. (AID 1845222);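 also: NLuc secreted into diluted conditioned medium of S16 cells; series mostly up to about 54 µM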
# In short: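 NLuc from S16 cell medium (1:55) plus test compounds, 15 min, room temperature. Luminescence after Nano-Glo (1:100) addition, 5 min.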
# [5] = Primary redox qHTS assay for identification of artifact compounds. (AID 1845223)
# In short: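 Amplex Red (25 uM) and HRP (250 mU/mL) in HBSS, with compounds for 15 min, then 250 uM DTT for 30 min, room temperature, dark. Fluorescence 525/598 nm read; normalized to DMSO and 10 uM DA3003; Hill fit.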
# [6] = molecular target: Glutathione peroxidase 1 (Homo sapiens) (UniProt P07203); experiment: Primary qHTS Assay for Inhibitors of Recombinant Selenoprotein Glutathione Peroxidase 1 (GPX1) (AID 1845191); also: nearly all actives have a fitted effect of over 65% in size
# In short: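 10 nM GPX1 + cpd, 30 min RT; start w/ 1 mM GSH, 0.5 mM cumene hydroperoxide, 0.5 mM NADPH, 100 nM GR, 0.01% BSA; buffer 50 mM Tris-HCl pH 7.5, 2 mM EDTA, 150 mM NaCl; Fl 340/450, 0 & 15 min.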
# [7] = qHTS drug screen for cell cycle checkpoint inhibitors in PARPi-resistant BRCA-mutant ovarian cancer cell lines. (AID 1963452; calls by dose curve); conditions: PEO1/OlaR viability, CellTiter-Glo luminescence, 96 h, stronger effect = lower value
# In short: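 PEO1, PEO4 and PEO1/OlaR ovarian cancer cells, 600 per well, exposed 96 h at 37C to a dilution series. Viability read by CellTiter-Glo luminescence, normalized to DMSO and empty wells; activity summarized as Z-AUC.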
# Chain of Phospholipid hydroperoxide glutathione peroxidase GPX4 (Homo sapiens) (P36969 whole entry, looked up): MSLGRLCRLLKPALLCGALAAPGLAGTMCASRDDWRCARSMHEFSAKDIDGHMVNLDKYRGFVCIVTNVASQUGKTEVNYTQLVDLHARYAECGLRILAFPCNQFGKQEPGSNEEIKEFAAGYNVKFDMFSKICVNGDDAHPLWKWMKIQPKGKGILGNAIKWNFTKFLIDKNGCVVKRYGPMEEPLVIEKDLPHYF
# Chain of Glutathione peroxidase 1 (Homo sapiens) (P07203 whole entry, looked up): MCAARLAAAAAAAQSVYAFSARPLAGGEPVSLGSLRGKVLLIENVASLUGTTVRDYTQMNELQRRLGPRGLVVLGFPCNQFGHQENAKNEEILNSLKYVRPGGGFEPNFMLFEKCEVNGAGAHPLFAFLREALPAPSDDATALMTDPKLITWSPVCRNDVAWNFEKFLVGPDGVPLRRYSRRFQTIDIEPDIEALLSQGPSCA
smiles,measurement,setting,value
C/C=C(/C)C(=O)O[C@H]1C=C(C)C[C@H](OC(=O)c2ccc(O)cc2)C2[C@](O)(C(C)C)CC[C@@]21C (some centres undefined),Potency,[1],inactive
same,Potency,[2],inactive
same,Potency,[3],inactive
same,Potency,[4],inactive
same,Potency,[5],inactive
COC1C2=C(COC2=O)C2(C)CCCC(C)(CO)C2C1OC(=O)c1ccccc1 (centres undefined),Potency,[6],inactive
same,Potency,[2],inactive
same,Potency,[4],inactive
same,Potency,[5],inactive
C[C@]12CCC(=O)C=C1CC[C@@H]1[C@@H]2[C@@H](O)C[C@@]2(C)[C@H]1CC[C@]2(O)C(=O)COP(=O)(O)O,Potency,[1],6.31 µM (active)
CCCCNC(=O)[C@@H]1Cc2ccccc2N1C(=O)[C@@H](N)CC,Potency,[1],inactive
same,Potency,[2],inactive
same,Potency,[3],inactive
same,Potency,[4],inactive
same,Potency,[5],inactive
CC1CCC2(C(=O)OC3OC(COC4OC(CO)C(O)C(O)C4O)C(O)C(O)C3O)CCC3(C)C(=CCC4C5(C)CCC(O)C(C)(C(=O)O)C5CCC43C)C2C1(C)O (centres undefined),Potency,[1],inactive
same,"activity change, negative = inhibition",[2],-4.02% [at 11.6 µM] (inactive)
same,"activity change, negative = thiol reactive",[3],18.5% [at 11.5 µM] (inactive)
same,"activity, negative = inhibition",[4],3.18% [at 11.6 µM] (inactive)
same,redox activity (% of DA3003),[5],2.59% [at 11.5 µM] (inactive)
COc1cc([C@@H]2Oc3c(OC)cc(CCCO)cc3[C@@H]2CO[C@@H]2O[C@H](CO)[C@@H](O)[C@H](O)[C@H]2O)ccc1O,Potency,[1],inactive
same,Potency,[2],inactive
same,Potency,[3],4.12 µM (active)
same,Potency,[4],inactive
same,Potency,[5],inactive
Cc1ccc2c(c1)C=Cc1cc(C)ccc1C2c1cn(Cc2ccc(C(=O)Nc3nn[nH]n3)o2)c(=O)[nH]c1=S,Potency,[1],inactive
same,Potency,[2],inactive
same,Potency,[3],inactive
same,Potency,[4],inactive
C[C@@H]1C/C=C/C=C\C=C\C=C\[C@H](O[C@@H]2O[C@H](C)[C@@H](O)[C@H](N)[C@@H]2O)C[C@@H]2O[C@](O)(C[C@@H](O)C[C@H]3O[C@@H]3/C=C/C(=O)O1)C[C@H](O)[C@H]2C(=O)O,Potency,[1],inactive
same,Potency,[2],inactive
same,Potency,[3],inactive
same,Potency,[4],inactive
same,Potency,[5],inactive
CCC[C@@H]1C[C@@H](C(=O)N[C@@H]([C@H]2O[C@H](SC)[C@H](O)[C@@H](O)[C@@H]2O)[C@@H](C)O)N(C)C1,Potency,[1],inactive
same,Potency,[2],inactive
same,Potency,[3],inactive
same,Potency,[4],inactive
COC(=O)C1C(CC(C)=O)C=CC(O)C12Oc1cc(C)cc(O)c1C2=O (centres undefined),Potency,[1],inactive
same,Potency,[2],inactive
same,Potency,[3],5.85 µM (active)
same,Potency,[4],inactive
CC(=O)Oc1c(C)cc(OCC(O)CNC(C)C)c(C)c1C (centres undefined),Potency,[1],inactive
COC1C=C([C@@H]2CC=C3[C@@]4(C)C(CC[C@]32C)[C@@]2(C)C=CC(=O)C(C)(C)C2C[C@H]4OC(C)=O)C(=O)O1 (some centres undefined),Potency,[1],inactive
same,Potency,[2],inactive
same,Potency,[3],inactive
same,Potency,[4],inactive
CC(=O)O[C@H]1C[C@@H]2[C@]3(CC[C@]4(C)[C@@H](C5(C)CCC(C(C)(C)O)O5)[C@@H](O)C[C@@]24C)C[C@@]32CC[C@H](O[C@@H]3OC[C@@H](O)[C@H](O)[C@H]3O)C(C)(C)[C@H]12 (some centres undefined),Potency,[1],inactive
same,Potency,[2],inactive
same,Potency,[3],inactive
same,Potency,[4],inactive
C[C@H](CCC(=O)O)[C@H]1CC[C@H]2[C@@H]3[C@H](O)C[C@@H]4C[C@H](O)CC[C@]4(C)[C@H]3CC[C@]12C,Potency,[6],inactive
same,Z-AUC,[7],1.79 (inactive)
same,Z-AUC,[7]; measured here: PEO1 parental Z-AUC,0.809
same,Z-AUC,[7]; measured here: PEO4 Z-AUC,0.917
CC(=O)O[C@@H]1[C@H]2[C@@H](OC(=O)c3ccccc3)[C@@H](C)C[C@]2(O)[C@H](OC(C)=O)[C@@]2(C)[C@@H]3CC(C)(C)C(=O)[C@]3(OC(C)=O)C[C@@]12C,Potency,[1],inactive
same,Potency,[2],inactive
same,Potency,[3],inactive
same,Potency,[4],inactive
same,Potency,[5],inactive
CCCCCCCCCCCCCC[n+]1ccc(C)cc1,Potency,[1],inactive
C[C@H]1C[C@H]2[C@@H]3CCC4=CC(=O)C=C[C@]4(C)[C@@]3(F)[C@@H](O)C[C@]2(C)[C@@]1(O)C(=O)COP(=O)(O)O,Potency,[1],inactive
same,Potency,[2],inactive
same,Potency,[3],inactive
same,Potency,[4],inactive
same,Potency,[5],inactive
C/C(=C\CCC(C(=O)O)C1CCC2(C)C3=C(CCC12C)C1(C)CCC(=O)C(C)(C)C1CC3)C(=O)O (centres undefined),Potency,[1],inactive
same,Potency,[2],inactive
same,Potency,[3],inactive
same,Potency,[4],inactive
O=C1CSC2(CCN(CCCN3c4ccccc4Sc4ccc(Cl)cc43)CC2)N1,Potency,[1],inactive
O=C(O[C@H]1[C@@H]2C=CO[C@@H](O[C@@H]3O[C@H](CO)[C@@H](O)[C@H](O)[C@H]3O)[C@@H]2[C@@]2(CO)O[C@@H]12)c1ccc(O)c(O)c1,Potency,[1],inactive
same,Potency,[2],inactive
same,Potency,[3],3.27 µM (active)
same,Potency,[4],inactive
same,Potency,[5],inactive
C=C1CCC2C(C)(CO[C@@H]3O[C@H](CO)[C@@H](O)[C@H](O)[C@H]3O)C(O)CCC2(C)C1C(=O)CC1=CCOC1=O (some centres undefined),Potency,[1],inactive
same,Potency,[2],inactive
same,Potency,[3],10.3 µM (active)
same,Potency,[4],inactive
CCOC(=O)[C@H](CCc1ccccc1)N[C@@H](C)C(=O)N1C2CCCCC2C[C@H]1C(=O)O (some centres undefined),Potency,[1],inactive
same,Potency,[2],inactive
same,Potency,[3],inactive
same,Potency,[4],inactive

# Source: PubChem BioAssay (NCATS)
